According to PubChem BioAssay (NCATS):
Records with an inconclusive call do not appear. The source made the active and inactive calls. The call rests on the fitted dose curve; in most records, active means well fitted curve in the direction sought with a large enough effect; inconclusive means small, poorly fitted or top-dose-only effect, or another doubt; inactive means no such curve, though single readings can be large; an effect the other way counts as inactive or inconclusive.

Experiments:
[1] = molecular target: Calcium and integrin-binding protein 1 (Homo sapiens) (UniProt Q99828); test: Primary qHTS for Identification of Calcium Integrin Binding Protein 1 (CIB1) Competitor (AID 1508620);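 further: GST tagged CIB1 binding a fluorescein labelled alphaIIb integrin peptide tracer; top concentration of the series differs between compounds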
Method in brief: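 Fluorescence polarization competition: GST-tagged CIB1 (1 uM final) preincubated with compound 15 min at room temperature, then FITC-labelled alphaIIb peptide (100 nM final) added. After 15 min at room temperature, polarization read at Ex 480/Em 540.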

[2] = Primary qHTS for inhibitors of nuclear receptor binding SET domain protein 2 (NSD2) in an isogenic RCH-ACV NSD2 p.E1099K mutant (9B) (AID 1645876); further: nearly all actives have a fitted effect of over 70% in size
[3] = Primary qHTS for inhibitors of nuclear receptor binding SET domain protein 2 (NSD2) in an RCH-ACV wild type WT cells (2C) (AID 1645877); further: nearly all actives have a fitted effect of over 70% in size
On the % scale 0 is the no-effect control and ±100 the full control effect.

Calcium and integrin-binding protein 1 (Homo sapiens), sequence (Q99828 whole entry, looked up): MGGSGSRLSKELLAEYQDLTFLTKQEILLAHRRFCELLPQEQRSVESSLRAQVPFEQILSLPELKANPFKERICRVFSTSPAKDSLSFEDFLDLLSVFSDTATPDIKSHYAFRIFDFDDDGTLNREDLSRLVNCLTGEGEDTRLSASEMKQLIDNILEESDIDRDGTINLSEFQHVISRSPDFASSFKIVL

COc1c2ccoc2nc2c(OC)c(O[C@@H]3O[C@@H](C)[C@H](O)[C@@H](O[C@@H]4O[C@H](CO)[C@@H](O)[C@H](O)[C@H]4O)[C@H]3OC(C)=O)ccc12
inactive: Potency [1] | Potency [2] | Potency [3]

COc1cccc(C)c1C(=O)O[C@@H]1C[C@H](O[C@H]2[C@H](O)C[C@H](O[C@@H]3CCC[C@H]4[C@H]3C=C[C@@H]3CCCC/C=C/[C@H]5C=C(C(=O)O)[C@@H](C)C[C@@]56OC(=O)C(=C6O)OC(=O)[C@@]34C)O[C@@H]2C)O[C@H](C)[C@H]1O
inactive: Potency [1] | activity change, negative = viability loss [2] -5.35% [at 9.23 µM] | activity change, negative = cell killing [3] -1.86% [at 9.23 µM]

CC(C)(Oc1ccc(-c2nc3cc(Cl)ccc3s2)cc1)C(=O)O
inactive: Potency [1] | Potency [2] | Potency [3]

C=C1CCc2occ(C)c2[C@H]2[C@H]1[C@@]13O[C@@]1(C[C@@H](C)[C@H]3OC(C)=O)[C@H]1O[C@@]21C
inactive: Potency [1] | Potency [2] | Potency [3]

COc1c(O[C@@H]2O[C@H](CO)[C@@H](O)[C@H](O)[C@H]2O)c(CCC(=O)O)cc2ccoc12
inactive: Potency [1] | Potency [2] | Potency [3]

COC(=O)C(CC1(O)c2ccccc2N2C(=O)C(C)(C)N(O)C21)n1cnc2ccccc2c1=O (centres undefined)
inactive: Potency [1] | Potency [2] | Potency [3]

CC(=O)OC(C)C(C)(O)C(=O)O[C@@H]1CC[C@]2(C)CC(=O)C(=C(C)C)C[C@H]2[C@]1(C)OC(C)=O (some centres undefined)
inactive: Potency [1] | Potency [2] | Potency [3]

CCCO[C@@H]1O[C@H](CO)[C@@H](O)[C@H](O)[C@H]1O[C@@H]1OC[C@@H](O)[C@H](O)[C@H]1O
inactive: Potency [1] | Potency [2] | Potency [3]

COc1cc(O)cc2c1C(=O)OC(C)C2 (centres undefined)
inactive: Potency [1] | Potency [2] | Potency [3]

COc1cc2c(c(O)c1OC/C=C(\C)CC/C=C(/C)CCC=C(C)C)CN(C(CCC(=O)O)C(=O)O)C2=O (centres undefined)
inactive: Potency [1] | Potency [2] | Potency [3]

C[C@H]1[C@H](C)C[C@@H](C(=O)O)C2CC[C@]3(C)C(=CC[C@@H]4[C@@]5(C)CC[C@H](O)C(C)(C)[C@@H]5CC[C@]43C)[C@@H]21 (some centres undefined)
inactive: Potency [1] | Potency [2] | Potency [3]

O=C(Cc1ccccc1)OC[C@H]1O[C@H](O[C@H]2O[C@H](CO)[C@@H](O)[C@H](O)[C@H]2O)[C@H](O)[C@@H](O)[C@@H]1O
inactive: Potency [1] | Potency [2] | Potency [3]

COC(=O)C1C(c2ccc(O)cc2)C(C(=O)O)C1c1ccc(O)cc1 (centres undefined)
inactive: Potency [1] | Potency [2] | Potency [3]

CC1OC(OC2C(OC3C(O[C@H]4CC[C@@]5(C)C(CC[C@]6(C)C5C(=O)CC5=C7CC(C)(C)CC(O)[C@]7(C)CC[C@]56C)C4(C)C)OC(C(=O)O)C(O)C3O)OCC(O)C2O)C(O)C(O)C1O (some centres undefined)
inactive: Potency [1] | outcome [2] inactive [at 9.23 µM] | outcome [3] inactive [at 9.23 µM]

CC(=O)O[C@@H]1C(=O)C(C)=C(CCC(C)CC(=O)O)[C@@]2(C)CCCC(C)(C)C12 (some centres undefined)
inactive: Potency [1] | Potency [2] | Potency [3]

CC1(C)C=Cc2c(ccc3c2[N+]([O-])=C2C3(O)CC34NC(=O)C5(CCCN5C3=O)CC4C2(C)C)O1 (centres undefined)
inactive: Potency [1] | Potency [2] | Potency [3]

CC1=C[C@H](O)[C@H]2C(C)(C)CCC[C@]2(C)[C@@]1(O)CO
inactive: Potency [1] | Potency [2] | Potency [3]

CC[C@H]1OC(=O)[C@H](C)[C@@H](O[C@H]2C[C@@](C)(OC)[C@@H](O)[C@H](C)O2)C(C)[C@@H](O[C@@H]2O[C@H](C)C[C@H](N(C)C)[C@H]2O)[C@](C)(O)C[C@@H](C)CN(C)[C@H](C)[C@@H](O)[C@]1(C)O (some centres undefined)
inactive: Potency [1] | Potency [2] | Potency [3]

CC(C)=CC[C@H]1O[C@]2(O)C([C@H]3CCC4[C@@]5(C)CC[C@H](O[C@@H]6O[C@H](CO)[C@H](O)[C@H](O[C@@H]7O[C@H](CO)[C@@H](O)[C@H](O)[C@H]7O)[C@H]6O[C@@H]6O[C@@H](C)[C@H](O)[C@@H](O)[C@H]6O)C(C)(C)C5CC[C@@]4(C)[C@]3(C)[C@H]2O)[C@@]1(C)O (some centres undefined)
inactive: Potency [1] | activity change, negative = viability loss [2] -8.31% [at 9.23 µM] | activity change, negative = cell killing [3] -7.27% [at 9.23 µM]

C=C1CCC2C(C)(C)CC(O)CC2(C)C1CCC(C)CC(=O)O (centres undefined)
inactive: Potency [1] | Potency [2] | Potency [3]

CC1CCC23COC(=O)C2=CC(O)CC3C1(C)CCc1ccoc1 (centres undefined)
inactive: Potency [1] | Potency [2] | Potency [3]

CC(C)=CCC/C(C)=C/CO[C@@H]1O[C@H](CO[C@@H]2O[C@@H](CO)[C@H](O)[C@H]2O)[C@@H](O)[C@H](O)[C@H]1O
inactive: Potency [1] | Potency [2] | Potency [3]

O=C(O)c1ccnc2cc(C(OCC3CCC(F)(F)CC3)c3ccccc3Cl)[nH]c12 (centres undefined)
inactive: Potency [1] | Potency [2] | Potency [3]
